These results are taken from PubChem BioAssay (NCI).

This is part of a sample that, as a whole, favours compounds with a hit. Of some 83,000 tested, about 20% had one in any assay.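 48-hour exposure, single concentration, 96-well plates; percent growth endpoint where 0 means no net growth. Active: below 10.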 Unmarked numbers belong to inactive results. Active and inactive are the calls of the source.

What all share (assay): NCI-60 one-dose screen, 48 h (100 = growth as untreated, 0 = no growth, -100 = all killed)
Holding throughout (details): 10 µM unless noted

The subject of test [1] is NCI-H23 lung.
Test [2] deals with NCI-H226 lung.
Test [3] relates to NCI-H322M lung.
Test [4] deals with HOP-62 NSCLC.
Test [5] deals with NCI-H460 lung.
The test system of test [6] is HOP-92 NSCLC.
Test [7] relates to NCI-H522 lung.
In test [8] the test system is A549/ATCC NSCLC.
Test [9] has as its system 786-0 renal.
Test [10] concerns COLO 205 colon.
Test [11] concerns DU-145 prostate.
In test [12] the test system is K-562 leukemia.
In test [13] the test system is MALME-3M melanoma.
Test [14] deals with MDA-MB-231 breast.
Test [15] deals with RXF 393 renal.
For test [16], the system named is SF-268 CNS.
Test [17] has as its system SF-295 CNS.
Test [18] relates to SF-539 CNS.
Test [19] relates to UACC-257 melanoma.
Test [20] deals with M14 melanoma.

In the case of `CN[C@]1(c2ccccc2Cl)CCCC[C@H]1NCCCN1CCN(C)CC1`, the growth in test [1] is 109%; in test [2], 94.5%; in [3], 106%; in test [4] it was 93.8%; in test [5] it was 110%; in test [6] it was 79.1%. In addition, the growth in test [7] is 93.9%; in [8], 98.5%; in test [9], 92.2%; in test [10], 108%; in test [11] it was 108%; in test [12], 90.3%. Moreover, the growth in [13] is 104%; in test [14] it was 94.2%; in test [15], 97.4%; in test [16], 94.1%; in test [17], 102%; in [18], 94.8%. Besides, the growth in [19] was 102%.

With `CC(C)(C)C(=O)OCOP(=O)(OCOC(=O)C(C)(C)C)C1CCCN(O)C1=O` (stereo not drawn), the growth in test [1] is -13.4% (active); in test [2], -1.39% (active); in [3] it was 14.7%; in test [4], 18.2%; in test [5], 1.85% (active); in test [6] it was 7.23% (active). Besides, the growth in test [7] was -7.58% (active); in [8], 10.8%; in [9], 12.4%; in [10] it was -16.8% (active); in test [11], 20%; in [12], 8.42% (active). Further, the growth in test [13] is 12.3%; in [14], 5.67% (active); in test [15], -9.35% (active); in [16] it was 4.35% (active); in test [17], 54%; in test [18] it was 27.4%. Further, the growth in test [19] was 18.9%.

As to `C[C@@]12CC[C@@H](O)C[C@@H]1CC[C@H]1[C@H]2CC[C@@]2(C)[C@H](c3ccc(=O)oc3)CC[C@@]12O`, the growth in test [1] is -50% (active); in [2], -91.9% (active); in test [3] it was -45.3% (active); in test [4] it was -75.3% (active); in [5], -78.7% (active); in test [6], -13.1% (active). The growth is -26% (active) in test [7]; -61.9% (active) in test [8]; -51.1% (active) in test [9]; -68.1% (active) in [10]; -97.4% (active) in test [11]; 0.291% (active) in test [12]. Also, the growth in test [13] was -45.4% (active); in test [14], -33.9% (active); in test [15] it was -39.9% (active); in test [16], -73.1% (active); in test [17] it was -84.5% (active); in test [18], -85.4% (active). Moreover, the growth in test [19] is -78.8% (active).

As to `CCN(CCO)C(Cc1ccccc1)c1ccccc1` (stereo not drawn), the growth is 93.1% in test [1]; 101% in test [2]; 106% in test [3]; 96.5% in test [4]; 104% in test [5]; 100% in test [6]. Also, the growth in [7] was 87.9%; in test [8] it was 103%; in [9] it was 105%; in test [10], 102%; in [11], 105%; in [12], 107%. Moreover, the growth was 96.5% in test [13]; 101% in test [14]; 106% in test [15]; 101% in test [16]; 95.5% in test [17]; 106% in test [18]. The growth in test [19] is 114%.

For `CCOC(=O)CCN(C)C1=Nc2ccc(Cl)cc2C(c2ccccc2)=[N+]([O-])C1`, the growth is 101% in [1]; 104% in [2]; 98.4% in test [3]; 96.6% in [4]; 106% in test [5]; 98.6% in [6]. In addition, the growth was 70.9% in test [7]; 100% in test [8]; 117% in test [9]; 129% in test [10]; 106% in [11]; 96.8% in [12]. The growth was 101% in [13]; 97.9% in test [14]; 105% in test [15]; 99.6% in [16]; 102% in [17]; 107% in test [18]. Besides, the growth in test [19] is 105%.

Turning to `CCC(C)(C)[C@H](NC(=O)[C@H]1CCCCN1C)C(=O)N(C)[C@H](C[C@@H](OC(C)=O)c1nc(C(=O)N[C@@H](Cc2ccccc2)C[C@H](C)C(=O)O)cs1)C(C)C`, the growth in test [1] is 29.8%; in test [2] it was -44.7% (active); in [3], 41.5%; in [4], 15%; in test [5] it was 5.25% (active); in test [6], 19.4%. The growth in test [7] is -32.1% (active); in test [8], 13.1%; in test [9] it was 10.8%; in [10], -51.2% (active); in test [11], 0.164% (active); in test [12], 6.58% (active). The growth in test [13] is 27.4%; in test [14] it was 15.7%; in [15] it was 38.4%; in test [16], 23.3%; in [17] it was -7.51% (active); in test [18], -31% (active). For the same molecule, the growth in test [19] is 55.5%.

In the case of `O=C(Nc1ccncc1F)c1cn(CC2CC2)c2ccccc12`, the growth was 101% in [1]; 83.7% in test [2]; 109% in test [3]; 108% in [4]; 101% in test [5]; 123% in test [6]. Further, the growth was 92.3% in test [7]; 98.5% in [8]; 97.6% in test [9]; 112% in test [10]; 114% in test [11]; 95.7% in test [12]. In addition, the growth in test [13] is 119%; in test [14] it was 109%; in test [15], 103%; in test [16], 105%; in [17] it was 100%; in [18] it was 110%. For the same molecule, the growth in [19] was 108%.

As for `CC[C@H](C)[C@H](NC(=O)N[C@@H](C)c1ccccc1)C(=O)N(C)[C@H](C[C@@H](OC(C)=O)c1nc(C(=O)N[C@@H](Cc2ccccc2)C[C@H](C)C(=O)OC)cs1)C(C)C`, the growth was 27% in test [1]; 30.7% in [2]; 51.2% in test [3]; 22.7% in test [4]; 3.57% (active) in test [5]; 73.1% in [6]. Further, the growth is -39.1% (active) in [7]; 31.3% in test [8]; 10.9% in [9]; -46.8% (active) in test [10]; -4.64% (active) in [11]; 14% in [12]. The growth in test [13] was 44.9%; in test [14] it was -6.65% (active); in [15], -8.76% (active); in test [16], 22.2%; in [17] it was 5.49% (active); in test [18], -27.6% (active). For the same molecule, the growth in [19] is 75.3%; in test [20], -12.2% (active).
